{"source": "ChEMBL document CHEMBL3988442", "about": "“University of Dundee, Small-Polar-MMV Screening Library” (2021)", "note": "Hit rate of the full screen: of about 69,000 compounds, about 950 (1.4%) showed an effect of 50% or more. Only a selection was taken, and strong results are over-represented in it overall."}
{"tested_on": "Mycobacterium tuberculosis", "assay": "Cornell M. t heat shock assay; also: in the data most compounds retested in dose-response had high values", "type": "functional, organism-based", "design": "dose or concentration left out as unconfirmed", "units": {"Percent Effect": "%"}}
{"smiles": "O=C(CN1CCN(c2ccc3nncn3n2)CC1)NC1CCCC1", "Percent Effect": 59.84}
{"smiles": "CCS(=O)(=O)N1CC(=O)N(CCOc2ccccc2)CC(O)C1", "note": "(stereo not given)", "Percent Effect": -13.04}
{"smiles": "Cc1noc(C2CCN(C(=O)CCc3nccs3)CC2)n1", "Percent Effect": 51.73}
{"smiles": "CCCN(CCn1c(=O)oc2ccccc21)CC1CC1", "Percent Effect": 105}
{"smiles": "CN(Cc1cccc(C(=O)Nc2ccnn2C)c1)CC1(C)COC1", "Percent Effect": -8.064}
{"smiles": "COc1c(C)cnc(CN2CCCC2c2noc(C3CC3)n2)c1C", "note": "(stereo not given)", "Percent Effect": -0.8434}
{"smiles": "O=S(=O)(Cc1nc(C2CC2)no1)c1ccccc1F", "Percent Effect": 12.43}
{"smiles": "CN(C)[C@@H]1CCN(C(=O)c2ccccn2)[C@H]1Cc1cnn(C)c1", "Percent Effect": 76.59}
{"smiles": "O=C(O)C(F)(F)F.O=C1Nc2ccccc2C12CCN(Cc1cccs1)CC2", "Percent Effect": -5.404}
{"smiles": "COc1ccccc1Cc1cncc(N2CC(C(=O)O)C2)n1.Cl", "Percent Effect": 2.257}
{"smiles": "CCC(=O)Nc1cccc(OCC(=O)N[C@@H]2C[C@H]3CC[C@@H]2C3)c1", "Percent Effect": -8.125}
{"smiles": "O=C(Cc1ccccc1)N1C[C@@H]2OCCN(CC3CCCO3)[C@@H]2C1.O=C(O)C(F)(F)F", "note": "(stereo not given in full)", "Percent Effect": -18.47}
{"smiles": "Cl.NC(=O)C1CNCCN1C(=O)COc1ccccc1", "note": "(stereo not given)", "Percent Effect": -11.48}
{"smiles": "CN(Cc1ccc(-n2cccn2)cc1)C[C@@H]1CCCN2CCCC[C@H]12", "Percent Effect": -24.54}
{"smiles": "Cl.NC(=O)c1ccc(C2CCCNC2)nc1", "note": "(stereo not given)", "Percent Effect": 6.817}
{"smiles": "OCC1CCCN1c1cc(N2CCC(OC3CCCC3)CC2)ncn1", "note": "(stereo not given)", "Percent Effect": 105.5}
{"smiles": "Cc1nnc(N2CCCC3(CN(Cc4ccc(F)cc4)CCO3)C2)o1.O=C(O)C(F)(F)F", "note": "(stereo not given)", "Percent Effect": -29.82}
{"smiles": "O=C(NCC(=O)N1CC2(CCCC2)c2c(F)cccc21)C1CC1", "Percent Effect": 55.94}
{"smiles": "Cc1ccc(CNCc2nccn2C)c(OC(C)(C)C)c1", "Percent Effect": 50.94}
{"smiles": "COC(=O)Cn1c(=O)nc2n1C(=O)N(c1ccc(Br)cc1)C2", "Percent Effect": 18.41}
{"smiles": "Cc1ccc(C(=O)N2CCc3c(CNc4ncccn4)cncc3C2)o1.Cl", "Percent Effect": -7.52}
{"smiles": "Cc1cc(C[C@@H]2COC[C@H]2NCc2ccc(Cl)c(Cl)c2)on1.O=C(O)CC(O)(CC(=O)O)C(=O)O", "Percent Effect": -20.39}
{"smiles": "FC1(F)CCN(Cc2cccnc2)CC12CCN(c1ccccn1)C2.O=C(O)C(F)(F)F.O=C(O)C(F)(F)F.O=C(O)C(F)(F)F", "note": "(stereo not given)", "Percent Effect": 8.031}
{"smiles": "CS(=O)(=O)Nc1cnn(Cc2cccc(Cl)c2)c1", "Percent Effect": -3.827}
{"smiles": "CC(C)c1noc(CS(=O)(=O)CC(=O)NCc2cccs2)n1", "Percent Effect": 58.74}
{"smiles": "CN(C)S(=O)(=O)N1CC[C@]2(C[C@@H](Oc3ncccc3F)CO2)C1.O=C(O)C(F)(F)F", "Percent Effect": 7.547}
{"smiles": "CC(C)C1Nc2ccccc2C(=O)N1CC(=O)Nc1nc2c(s1)CCC2", "note": "(stereo not given)", "Percent Effect": -0.3209}
{"smiles": "COc1cccc(CN2CCCC2c2cncc(Nc3nncs3)n2)c1", "note": "(stereo not given)", "Percent Effect": 104.6}
{"smiles": "O=C(O)C(F)(F)F.O=C(O)C(F)(F)F.O=C1CO[C@@H]2CN(Cc3ccsc3)C[C@H]2N1Cc1ccncc1", "Percent Effect": 1.203}
{"smiles": "C1CCC(CN2Cc3nnn(CC4CC4)c3C(COCC3CC3)C2)C1.O=C(O)C(F)(F)F", "note": "(stereo not given)", "Percent Effect": 40.48}
{"smiles": "CN(C)CCNC(=O)c1ccc2ccc(N(C)CC3CC3)n2c1", "Percent Effect": -34.83}
{"smiles": "CN(C)[C@@H]1CN(C(=O)Cc2ccsc2)[C@@H]2CCCO[C@H]12.O=C(O)C(F)(F)F", "Percent Effect": 1.941}
{"smiles": "Cc1cccc(Cc2cc(C)nc(C3CCCNC3)c2)c1", "note": "(stereo not given)", "Percent Effect": -6.804}
{"smiles": "Cc1ccc(CN2CCn3c(CNC(=O)c4cccn4C)cnc3C2)s1.O=C(O)C(F)(F)F", "Percent Effect": 7.209}
{"smiles": "CSc1ccc(CNC(c2ccccc2)c2nccn2C)cc1", "note": "(stereo not given)", "Percent Effect": 105.2}
{"smiles": "Cc1noc(C)c1C(=O)N[C@@H]1CCC[C@@H](Oc2ccccc2)[C@@H]1O", "Percent Effect": 10.41}
{"smiles": "CC(=O)c1cc(CN2C[C@H]3CC[C@@H]2CN(S(=O)(=O)N(C)C)C3)cs1", "Percent Effect": -20.68}
{"smiles": "COc1cccc(CNCc2ccc(F)cc2Cl)c1O", "Percent Effect": 10.28}
{"smiles": "CC1c2ncc(Cn3cccn3)n2CCN1c1ncccn1.O=C(O)C(F)(F)F", "note": "(stereo not given)", "Percent Effect": 40.47}
{"smiles": "Cc1nc(CN2CCOCC3(CCN(c4ccccn4)C3)C2)cs1.O=C(O)C(F)(F)F.O=C(O)C(F)(F)F", "note": "(stereo not given)", "Percent Effect": -41.64}
{"smiles": "CC(=O)Nc1nc(C(=O)NC(C)c2ccc(F)cc2)cs1", "note": "(stereo not given)", "Percent Effect": 8.426}
{"smiles": "Cc1nnsc1CN1C[C@H]2CC[C@@H]1CN(Cc1ccccn1)C2", "Percent Effect": -2.005}
{"smiles": "COc1ccccc1OCCNCc1c(C)nn(C)c1N(C)C.Cl", "Percent Effect": 31.69}
{"smiles": "COc1ccc(F)cc1C(=O)N1C[C@H]2C[C@H](OC)C[C@H]2C1", "Percent Effect": -3.804}
{"smiles": "CCCn1cnnc1CNC(=O)C1COc2cc(OC)ccc2C1", "note": "(stereo not given)", "Percent Effect": -11.02}
{"smiles": "COc1ccc(Cl)cc1CS(=O)(=O)Cc1noc(C)n1", "Percent Effect": -24.6}
{"smiles": "Cc1ccc2c(c1)SCC(=O)N2CC(=O)N1CCCC1c1nccs1", "note": "(stereo not given)", "Percent Effect": 34.79}
{"smiles": "O=C(Cc1ccsc1)N1C[C@@H]2OCCN(CC3CCCO3)[C@@H]2C1.O=C(O)C(F)(F)F", "note": "(stereo not given in full)", "Percent Effect": -30.31}
{"smiles": "CN(C)CCN1CCCC12CCN(C(=O)c1ccncc1)CC2.O=C(O)C(F)(F)F.O=C(O)C(F)(F)F", "Percent Effect": 6.106}
{"smiles": "FC(F)(F)c1ccc2nc([C@H]3CCN(C4CCOCC4)C3)[nH]c2c1", "Percent Effect": 5.789}
{"smiles": "COc1cc(CNC(c2ccccc2)c2nccn2C)cc(OC)c1", "note": "(stereo not given)", "Percent Effect": 110.9}
{"smiles": "COc1ccc(O[C@H]2COCCN(Cc3c[nH]c4ccccc34)C2)cc1", "Percent Effect": 47.94}
{"smiles": "CN(Cc1cccnc1)C1CC2(CCN(c3ccccn3)CC2)C1.O=C(O)C(F)(F)F.O=C(O)C(F)(F)F.O=C(O)C(F)(F)F", "Percent Effect": -2.81}
{"smiles": "Br.Cc1ccc(N(CC(=O)c2ccc(Br)cc2)C2=NCCCCC2)cc1", "Percent Effect": 103.6}
{"smiles": "O=C(Nc1cccnc1)[C@H]1C[C@@H]2CN(S(=O)(=O)C3CC3)C[C@H]1O2", "Percent Effect": -11.95}
{"smiles": "COc1ccccc1NC(=O)N1CCCC1c1ccco1", "note": "(stereo not given)", "Percent Effect": 40.09}
{"smiles": "Cc1nc(CN2CCC23CCN(Cc2ccco2)CC3)cs1", "Percent Effect": 77.77}
{"smiles": "CC(c1ccco1)N(C)Cc1cccc(C(=O)Nc2nccn2C)c1", "note": "(stereo not given)", "Percent Effect": 105}
{"smiles": "O=C1c2cnc(N3CCOCC3)nc2CN1C1CCS(=O)(=O)C1", "note": "(stereo not given)", "Percent Effect": 3.438}
{"smiles": "COc1cccc(CNC(Cc2cccs2)c2nc(C)c(C)s2)c1OC.Cl", "note": "(stereo not given)", "Percent Effect": -9.078}
{"smiles": "CCn1c(Cn2cncn2)nnc1C1CCN(C[C@H]2[C@@H]3CNC[C@@H]32)CC1", "Percent Effect": -28.34}
{"smiles": "CN(C)CCN(C(=O)Cc1ccc2c(c1)OCCO2)C1CCN(C)CC1.O=C(O)CC(O)(CC(=O)O)C(=O)O", "Percent Effect": -33.14}
{"smiles": "O=C(NC[C@]12COC[C@H]1CN(Cc1ccncc1)C2)c1ccco1.O=C(O)C(F)(F)F.O=C(O)C(F)(F)F", "Percent Effect": -3.617}
{"smiles": "O=C(O)C(F)(F)F.O=S1(=O)c2ccccc2C2(CCN(Cc3ccccc3)C2)N1CC1CC1", "note": "(stereo not given)", "Percent Effect": 20.71}
{"smiles": "CC(C)c1nc(CC(=O)Nc2nc(CN3CCCCCC3)cs2)cs1", "Percent Effect": 104.4}
{"smiles": "CC(=O)N1N=C(c2ccccc2)OC1C(=O)NCCc1ccc(O)cc1", "note": "(stereo not given)", "Percent Effect": 53.53}
{"smiles": "Cn1cnc2c1CCN(Cc1csc(-c3ccccc3F)n1)C2", "Percent Effect": 47.56}
{"smiles": "O=C(O)C(F)(F)F.O[C@@H]1CCN(CC2CC2)[C@H]1Cc1ccccc1", "Percent Effect": -16.02}
{"smiles": "CC(=O)N1C[C@@H]2CN(Cc3cccnc3)CCO[C@@H]2C1.O=C(O)C(F)(F)F.O=C(O)C(F)(F)F", "Percent Effect": -47.04}
{"smiles": "Cc1ccc(CN2CCOC3(CCN(CC4CCOC4)CC3)C2)cc1.O=C(O)C(F)(F)F.O=C(O)C(F)(F)F", "note": "(stereo not given)", "Percent Effect": 35.27}
{"smiles": "CCC(CN1CCN(C)CC1)NC(=O)C1(c2cccc(F)c2)CC1.O=C(O)CC(O)(CC(=O)O)C(=O)O", "note": "(stereo not given)", "Percent Effect": 1.881}
{"smiles": "c1csc(-c2nc(CNCCn3cccn3)cs2)c1", "Percent Effect": 10.7}
{"smiles": "COCC1CC2(CCN(c3ccccn3)CC2)CN1C(C)C.O=C(O)C(F)(F)F.O=C(O)C(F)(F)F", "note": "(stereo not given)", "Percent Effect": -2.762}
{"smiles": "COCC1N(C(=O)N2CCOCC2)[C@H]2CC[C@]1(O)CC2", "note": "(stereo not given in full)", "Percent Effect": -3.821}
{"smiles": "CC(C)c1cc(CN2CCNCC2)no1", "Percent Effect": 100.9}
{"smiles": "O=C1N(Cc2ccccc2F)CCCC12CCN(C1CCSCC1)C2", "note": "(stereo not given)", "Percent Effect": 35.05}
{"smiles": "CC(C)NC(=O)CC1COC2(CCN(Cc3cccnc3)CC2)C1.O=C(O)C(F)(F)F.O=C(O)C(F)(F)F", "note": "(stereo not given)", "Percent Effect": -3.493}
{"smiles": "COc1cccc(COCC(O)CN(C)c2ccc(C)cc2C)c1", "note": "(stereo not given)", "Percent Effect": -34.76}
{"smiles": "Cc1cccc(CN2CCc3nnc(CN4CCCCC4)n3CC2)n1.O=C(O)C(F)(F)F.O=C(O)C(F)(F)F", "Percent Effect": -5.727}
{"smiles": "Cc1nnc(N2CCOC(C)(C(=O)N(C)C)C2)c2ccccc12", "note": "(stereo not given)", "Percent Effect": 0.5691}
{"smiles": "Cc1cnccc1-c1cnn(CCNC(=O)c2ccncc2)c1C1CC1.Cl", "Percent Effect": -0.5476}
{"smiles": "CCOCC1CN(c2ccncn2)Cc2cnn(CC3CC3)c21.O=C(O)C(F)(F)F.O=C(O)C(F)(F)F", "note": "(stereo not given)", "Percent Effect": -24.31}
{"smiles": "COc1cc(F)ccc1C(C(=O)O)N(C)Cc1ccon1", "note": "(stereo not given)", "Percent Effect": 98.53}
{"smiles": "COCC(=O)Nc1nn(Cc2ccc(F)cc2)cc1Cl", "Percent Effect": -26.17}
{"smiles": "O=C(CO)N1CCC(F)(F)C2(CCN(c3ccccc3)C2)C1.O=C(O)C(F)(F)F", "note": "(stereo not given)", "Percent Effect": 34.47}
{"smiles": "CC(C)N1Cc2c(C(=O)N3CCOCC3)nn(C)c2C1.O=C(O)C(F)(F)F.O=C(O)C(F)(F)F", "Percent Effect": -12.04}
{"smiles": "COc1ccc(CN2Cc3nnn(C)c3C(COCCN(C)C)C2)cc1.O=C(O)C(F)(F)F.O=C(O)C(F)(F)F", "note": "(stereo not given)", "Percent Effect": -24.51}
{"smiles": "Cc1cnn(CC(C)NCc2csc(-c3cccs3)n2)c1", "note": "(stereo not given)", "Percent Effect": 37.01}
{"smiles": "Cc1nc(C)n(CC2CCCN(c3ncnc4sccc34)C2)n1", "note": "(stereo not given)", "Percent Effect": 24.39}
{"smiles": "O=C1c2c(O)cc(O)cc2O[C@@H](c2ccc(O)cc2)[C@@H]1O", "Percent Effect": 53.66}
